About 83,000 compounds went through this panel and 20% of them were active in at least one assay; those are over-represented in the sample as a whole.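 Treatment: one concentration, 48 hours, 96-well format. Scoring: percent growth, with anything below 10 considered active.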 A number with no mark means an inactive call. Active and inactive are the calls of the source.

Some test systems named below: SK-MEL-2 melanoma; EKVX NSCLC; SN12C renal; UO-31 renal; TK-10 renal; ACHN renal; CAKI-1 renal; A498 renal; CCRF-CEM leukemia; MOLT-4 leukemia; SR leukemia; RPMI-8226 leukemia; OVCAR-5 ovarian; OVCAR-4 ovarian; SK-OV-3 ovarian; IGROV1 ovarian; OVCAR-3 ovarian; HS 578T breast; NCI/ADR-RES ovarian; OVCAR-8 ovarian.
Holding throughout (assay): NCI-60 one-dose screen, 48 h (100 = growth as untreated, 0 = no growth, -100 = all killed)
What all share (details): 10 µM unless noted

In the case of `COc1ccc(C(=O)n2nc(-c3ccccc3)nc2N)cc1OC`, the growth is 103% in the experiment on SK-MEL-2 melanoma; 88.2% in the experiment with EKVX NSCLC; 90.5% in the experiment with SN12C renal; 70.5% in the experiment on UO-31 renal; 112% with TK-10 renal; 82.4% in the experiment on ACHN renal. Besides, the growth was 84.3% in the experiment with CAKI-1 renal; 83.7% in the experiment with A498 renal; 86.8% in the experiment with CCRF-CEM leukemia; 87.8% in the experiment on MOLT-4 leukemia; 80.6% in the experiment on SR leukemia; 92.1% in the experiment with RPMI-8226 leukemia. Further, the growth in the experiment on OVCAR-5 ovarian was 96.7%; with OVCAR-4 ovarian, 90.9%; in the experiment with SK-OV-3 ovarian, 80.8%; in the experiment with IGROV1 ovarian it was 73.5%; in the experiment on OVCAR-3 ovarian it was 94.5%; in the experiment on HS 578T breast, 92.1%. Also, in the experiment with NCI/ADR-RES ovarian, the growth is 96.5%.

Turning to `CCc1ccc(Oc2c(-c3ccc(OCCc4cccc(C(F)(F)F)c4)cc3O)n[nH]c2C(F)(F)F)cc1`, the growth in the experiment on SK-MEL-2 melanoma is 55.4%; with EKVX NSCLC, 50.1%; in the experiment on SN12C renal, 19.9%; in the experiment on UO-31 renal it was 16.1%; in the experiment with TK-10 renal it was 58.4%; in the experiment with ACHN renal it was 16.6%. For the same compound, the growth in the experiment with CAKI-1 renal was 63.3%; in the experiment with A498 renal, 35.9%; with CCRF-CEM leukemia, 11.6%; with MOLT-4 leukemia, 4.53% (active); in the experiment with SR leukemia, 47.3%; in the experiment with RPMI-8226 leukemia, 3.94% (active). Besides, the growth in the experiment with OVCAR-5 ovarian is 84.3%; in the experiment with SK-OV-3 ovarian, 64.9%; with IGROV1 ovarian, 32.8%; in the experiment on OVCAR-3 ovarian it was 0.567% (active); in the experiment on HS 578T breast, 51.1%; in the experiment on NCI/ADR-RES ovarian, 42%.

Regarding `C=C1C(=O)O[C@H]2[C@H]1CC/C(COC(=O)NCCOCCOCC(=O)Nc1ccc(OC)c(C(N)=O)c1O)=C\CC[C@@]1(C)O[C@@H]21`, the growth is 72.5% in the experiment on SK-MEL-2 melanoma; 84.1% in the experiment with EKVX NSCLC; 66% in the experiment on SN12C renal; 74.9% in the experiment with UO-31 renal; 45.5% in the experiment on TK-10 renal; 40.8% in the experiment with ACHN renal. For the same compound, the growth in the experiment on CAKI-1 renal was 82%; with A498 renal it was 92.5%; with CCRF-CEM leukemia, -4.37% (active); in the experiment on MOLT-4 leukemia it was 17%; in the experiment on SR leukemia it was 7.91% (active); in the experiment on RPMI-8226 leukemia it was 16%. The growth was 90.9% with OVCAR-5 ovarian; 71% in the experiment on OVCAR-4 ovarian; 109% with SK-OV-3 ovarian; 24.7% with IGROV1 ovarian; 45.8% with OVCAR-3 ovarian; 90.1% with HS 578T breast. Moreover, the growth in the experiment on NCI/ADR-RES ovarian was 94.6%.

As to `COc1cc(C(=O)N2N=C(c3ccc(S(C)(=O)=O)cc3)CC2c2ccco2)cc(OC)c1OC` (stereo not drawn), the growth in the experiment on SK-MEL-2 melanoma is 59.1%; with EKVX NSCLC it was 86%; with SN12C renal it was 92.5%; with UO-31 renal, 18.6%; in the experiment with TK-10 renal, 106%; with ACHN renal, 48.5%. Also, the growth is 43.7% in the experiment on CAKI-1 renal; 76.7% with A498 renal; 42% in the experiment on CCRF-CEM leukemia; 41.5% in the experiment with MOLT-4 leukemia; 8.01% (active) in the experiment on SR leukemia; 44.6% in the experiment with RPMI-8226 leukemia. Moreover, the growth was 89.5% in the experiment with OVCAR-5 ovarian; 84.1% with OVCAR-4 ovarian; -2.69% (active) in the experiment with IGROV1 ovarian; 5% (active) in the experiment with OVCAR-3 ovarian; 74.9% in the experiment with HS 578T breast; 63.1% with NCI/ADR-RES ovarian.

Regarding `CC(C)c1cc(C(C)C)c(S(=O)(=O)Oc2ccc(NC(=O)c3ccc(Cl)cc3)cc2)c(C(C)C)c1`, the growth was 31.3% in the experiment on SK-MEL-2 melanoma; 19.4% in the experiment on EKVX NSCLC; 21.4% in the experiment on SN12C renal; 29.9% with UO-31 renal; 42.5% with TK-10 renal; 15.4% with ACHN renal. Further, the growth is 21.6% in the experiment with CAKI-1 renal; 17.7% with A498 renal; 25.2% with CCRF-CEM leukemia; 17.6% with MOLT-4 leukemia; 25.9% in the experiment with SR leukemia; 16.4% in the experiment on RPMI-8226 leukemia. The growth with OVCAR-5 ovarian was 86.4%; in the experiment on OVCAR-4 ovarian, 39.6%; in the experiment on SK-OV-3 ovarian, 78.2%; with IGROV1 ovarian it was 47.1%; in the experiment on OVCAR-3 ovarian it was 31.6%; in the experiment with HS 578T breast, 39.5%. Also, the growth in the experiment on NCI/ADR-RES ovarian is 35.6%.

`Cc1ccc(/C=N\NC(=O)c2[nH]c3ccc(F)cc3c2-c2ccccc2)cc1`: the growth is 23.2% with SK-MEL-2 melanoma; 38% in the experiment with EKVX NSCLC; 41.5% in the experiment with SN12C renal; 32.1% with UO-31 renal; 72.5% in the experiment with TK-10 renal; 38.5% in the experiment on ACHN renal. The growth with CAKI-1 renal was 1.21% (active); in the experiment on A498 renal it was 19%; in the experiment on CCRF-CEM leukemia, 18.4%; in the experiment on MOLT-4 leukemia it was 28.2%; in the experiment on SR leukemia, 19.7%; in the experiment with OVCAR-8 ovarian, 16.6%. The growth was 62.5% with OVCAR-5 ovarian; 46.8% with OVCAR-4 ovarian; 20.4% in the experiment with SK-OV-3 ovarian; 91.4% in the experiment on IGROV1 ovarian; -32.3% (active) in the experiment with OVCAR-3 ovarian; 16.7% in the experiment on HS 578T breast.

`CNCCCNc1nc2ccccc2c2c(=O)c3cc(OC)ccc3sc12`: the growth was 113% in the experiment on SK-MEL-2 melanoma; 87.4% with EKVX NSCLC; 78.4% in the experiment on SN12C renal; 52.4% in the experiment on UO-31 renal; 98.8% in the experiment on TK-10 renal; 70.5% in the experiment with ACHN renal. For the same compound, the growth was 61.7% with CAKI-1 renal; 56.5% in the experiment on A498 renal; 11.9% with CCRF-CEM leukemia; 48.3% in the experiment on MOLT-4 leukemia; -30.2% (active) in the experiment with SR leukemia; 72.7% in the experiment with OVCAR-8 ovarian. The growth with OVCAR-5 ovarian was 92.2%; in the experiment on OVCAR-4 ovarian, 61.2%; in the experiment with SK-OV-3 ovarian it was 84.9%; in the experiment with IGROV1 ovarian it was 68.1%; in the experiment on OVCAR-3 ovarian it was 75.7%; in the experiment on HS 578T breast it was 75%.

Regarding `COc1ccc(CN2c3ccccc3CCc3ccccc32)cc1F`, the growth with SK-MEL-2 melanoma is 27.2%; in the experiment with EKVX NSCLC, 41.1%; with SN12C renal, 39.1%; in the experiment with UO-31 renal it was 43.2%; in the experiment with TK-10 renal, 62.7%; in the experiment on ACHN renal it was 35.6%. For the same compound, the growth in the experiment on CAKI-1 renal was 29.7%; with A498 renal, -6.65% (active); with CCRF-CEM leukemia it was 4.49% (active); with MOLT-4 leukemia it was 16.2%; in the experiment with SR leukemia, 11.6%; in the experiment with RPMI-8226 leukemia, 8.72% (active). Besides, the growth in the experiment on OVCAR-5 ovarian is 40.7%; in the experiment on OVCAR-4 ovarian, 42%; in the experiment on SK-OV-3 ovarian, 38.4%; in the experiment on IGROV1 ovarian, 51.7%; in the experiment with OVCAR-3 ovarian, -41.7% (active); with HS 578T breast, 30.2%. For the same compound, the growth in the experiment with NCI/ADR-RES ovarian is 11.1%.

(Values after PubChem BioAssay (NCI).)
